Data: PubChem BioAssay
“And” between values parts separate entries of the source, which are not always exact repeats. Equal entries are not always repeated. Records with an inconclusive call do not appear. The source made the active and inactive calls.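 Rule for the calls, unless noted: active = normalized viability below 100% at a tested concentration; inactive = the rest.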

Assays:
[1] = growth inhibition of DIPG glioma cells, dose response, cell-based, SU-DIPG-XVII, MIPE5.0, CellTiter-Glo, qHTS (AID 1347060; cut-off not given, nearly all actives have AC50 up to about 26 µM;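 for AC50: cells exposed to compound for 48 hours before viability readout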); settings: SU-DIPG-XVII viability, CellTiter-Glo ATP luminescence
[2] = growth inhibition of DIPG glioma cells, dose response, cell-based, SU-DIPG-XIII, MIPE4.0, CellTiter-Glo, qHTS (AID 1347061; cut-off not given, nearly all actives have AC50 up to about 37 µM;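 note: cells exposed to compound for 48 hours before readout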); settings: SU-DIPG-XIII viability, CellTiter-Glo ATP luminescence
[3] = growth inhibition of DIPG glioma cells, dose response, cell-based, JHH-DIPG-1, MIPE4.0, CellTiter-Glo, qHTS (AID 1347062; cut-off not given, nearly all actives have AC50 up to about 27 µM;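 for AC50: cells exposed to compound for two days before readout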); settings: JHH-DIPG-1 viability, CellTiter-Glo ATP luminescence
[4] = growth inhibition of DIPG glioma cells, dose response, cell-based, SU-DIPG-IV, MIPE4.0, CellTiter-Glo, qHTS (AID 1347063; cut-off not given, nearly all actives have AC50 up to about 30 µM;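 note: compound exposure lasted 48 hours before the viability readout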); settings: SU-DIPG-IV viability, CellTiter-Glo ATP luminescence
[5] = growth inhibition of DIPG glioma cells, dose response, cell-based, SU-DIPG-XIII, MIPE5.0, CellTiter-Glo, qHTS (AID 1347064; cut-off not given, nearly all actives have AC50 up to about 23 µM;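 for AC50: cells exposed to compound for 48 hours before the viability read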); settings: SU-DIPG-XIII viability, CellTiter-Glo ATP luminescence
[6] = viability loss in pontine glioma line – cell-based, SU-DIPG-XXV, MIPE5.0, CellTiter-Glo, qHTS, dose response (AID 1347065; cut-off not given, nearly all actives have AC50 up to about 26 µM;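 note: cells exposed to compound for 48 hours before ATP readout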); settings: CellTiter-Glo ATP luminescence
[7] = SU-DIPG-VI glioma cell viability, MIPE4.0 library, CellTiter-Glo luminescence, qHTS (AID 1347066; cut-off not given, nearly all actives have AC50 up to about 30 µM;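 note: cells exposed to compound for 48 hours before readout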); settings: CellTiter-Glo ATP luminescence
[8] = JHH-DIPG-1 glioma cell viability, MIPE5.0 library, CellTiter-Glo luminescence, qHTS (AID 1347067; cut-off not given, nearly all actives have AC50 up to about 26 µM;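 note: cells exposed to compound for 48 hours before readout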); settings: JHH-DIPG-1 glioma viability, CellTiter-Glo ATP luminescence
[9] = SU-DIPG-XXV glioma cell viability, MIPE5.0 library, qHTS (AID 1347068; cut-off not given, nearly all actives have IC50 up to about 30 µM;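 for IC50: cells exposed to compound for 48 hours before viability readout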)
[10] = sensitizers of A549 cells to miR-34 induction, primary screen, imaging, A549 dox-inducible miR-34, nuclei and caspase counts (AID 1347080;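 active = compounds whose cell count with miR-34 switched on is under 0.7 times the count with it off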); settings: A549 miR-34 inducible, Hoechst nuclei count, 48 h
[11] = modifiers of HSF1 nuclear foci, imaging, Selleck Cancer Library (AID 1347162; in the data active = plate-normalised HSF1 focus index below about 0.46); settings: human cells, at 10 µM; SSMD: measured here: HSF1 foci SSMD mean; cell count: measured here: cell number; plate-normalised HSF1 focus index: stronger effect = lower value
[12] = survival rescue of mitochondrial mutant cells in low glucose, primary screen, MELAS cybrids, Rieske KO mouse fibroblasts, CellTiter-Glo (AID 1508586;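 active = mean z-score across replicates of 1.96 or higher in either the MELAS or the Rieske mutant cell line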;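 note: z relative to plate mean and SD of compound and empty wells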)
[13] = ovarian cancer cell viability with rucaparib, profiling panel, oncology-focused library, rucaparib conditional (AID 1508598); settings: patient-derived ovarian cancer cells, CellTiter-Glo viability, 144 h, stronger effect = lower value
[14] = viability rescue of complex I mutant cybrids, primary screen, cell-based, galactose medium, ATP luminescence (AID 1645843;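 active = z-score of at least 1.8 in each of two replicates, scored against plate mean and spread of sample wells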;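 note: positive z means more ATP and so rescue of galactose-driven cybrid death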); settings: complex I mutant cybrid cells, 72 h, stronger effect = higher value
[15] = stronger effect = lower value, cell number ratio, induced over uninduced
[16] = measured here: relative caspase fold change +Dox/-Dox
[17] = measured here: total cells with miR-34 induction, stronger effect = lower value
[18] = measured here: total cells without miR-34 induction
[19] = MELAS cybrid survival, CellTiter-Glo 48 h, stronger effect = higher value
[20] = Rieske KO mouse fibroblast survival, CellTiter-Glo 72 h
[21] = at 0.000305 µM, OCI-C5x cells, with rucaparib 10 µM, 100% = cells with rucaparib alone
[22] = at 0.000305 µM, OCI-C5x cells, without rucaparib
[23] = at 0.000305 µM, OCI-P5x cells, with rucaparib 20 µM, 100% = cells with rucaparib alone
[24] = at 0.000305 µM, OCI-P5x cells, without rucaparib
[25] = at 0.00122 µM, OCI-C5x cells, with rucaparib 10 µM, 100% = cells with rucaparib alone
[26] = at 0.00122 µM, OCI-C5x cells, without rucaparib
[27] = at 0.00122 µM, OCI-P5x cells, with rucaparib 20 µM, 100% = cells with rucaparib alone
[28] = at 0.00122 µM, OCI-P5x cells, without rucaparib
[29] = at 0.00488 µM, OCI-C5x cells, with rucaparib 10 µM, 100% = cells with rucaparib alone
[30] = at 0.00488 µM, OCI-C5x cells, without rucaparib
[31] = at 0.00488 µM, OCI-P5x cells, with rucaparib 20 µM, 100% = cells with rucaparib alone
[32] = at 0.00488 µM, OCI-P5x cells, without rucaparib
[33] = at 0.0195 µM, OCI-C5x cells, with rucaparib 10 µM, 100% = cells with rucaparib alone
[34] = at 0.0195 µM, OCI-C5x cells, without rucaparib
[35] = at 0.0195 µM, OCI-P5x cells, with rucaparib 20 µM, 100% = cells with rucaparib alone
[36] = at 0.0195 µM, OCI-P5x cells, without rucaparib
[37] = at 0.0781 µM, OCI-C5x cells, with rucaparib 10 µM, 100% = cells with rucaparib alone
[38] = at 0.0781 µM, OCI-C5x cells, without rucaparib
[39] = at 0.0781 µM, OCI-P5x cells, with rucaparib 20 µM, 100% = cells with rucaparib alone
[40] = at 0.0781 µM, OCI-P5x cells, without rucaparib
[41] = at 0.313 µM, OCI-C5x cells, with rucaparib 10 µM, 100% = cells with rucaparib alone
[42] = at 0.313 µM, OCI-C5x cells, without rucaparib
[43] = at 0.313 µM, OCI-P5x cells, with rucaparib 20 µM, 100% = cells with rucaparib alone
[44] = at 0.313 µM, OCI-P5x cells, without rucaparib
[45] = at 1.25 µM, OCI-C5x cells, with rucaparib 10 µM, 100% = cells with rucaparib alone
[46] = at 1.25 µM, OCI-C5x cells, without rucaparib
[47] = at 1.25 µM, OCI-P5x cells, with rucaparib 20 µM, 100% = cells with rucaparib alone
[48] = at 1.25 µM, OCI-P5x cells, without rucaparib
[49] = at 5 µM, OCI-C5x cells, with rucaparib 10 µM, 100% = cells with rucaparib alone
[50] = at 5 µM, OCI-C5x cells, without rucaparib
[51] = at 5 µM, OCI-P5x cells, with rucaparib 20 µM, 100% = cells with rucaparib alone
[52] = at 5 µM, OCI-P5x cells, without rucaparib

CCC(=O)O[C@]1(C(=O)CO)CC[C@H]2[C@@H]3CCC4=CC(=O)CC[C@]4(C)[C@H]3CC[C@@]21C
inactive: outcome [1] | outcome [2] | outcome [3] | outcome [4] | outcome [5] | outcome [6] | outcome [7] | outcome [8] | outcome [9]

Nc1nc(-c2nn(Cc3ccccc3F)c3ncccc23)nc(N)c1N1CCOCC1
inactive: outcome [1] | outcome [2] | outcome [3] | outcome [4] | outcome [5] | outcome [6] | outcome [7] | outcome [8] | outcome [9]

COc1cccc2c(NCc3ccccc3)nc(-n3c(N)nc4ccccc43)nc12
active: AC50 [1] 3.72 µM | AC50 [3] 9.35 µM | AC50 [4] 3.32 µM | AC50 [5] 3.32 µM | AC50 [6] 2.63 µM | AC50 [7] 2.64 µM | AC50 [8] 2.95 µM | IC50 [9] 2.95 µM
inactive: outcome [2]

Cc1cnc(Nc2ccc(CN3CCOCC3)cc2)nc1Nc1cccc(S(=O)(=O)NC(C)(C)C)c1
active: AC50 [1] 4.17 µM | AC50 [2] 10.5 µM | AC50 [3] 11.8 µM | AC50 [4] 11.8 µM | AC50 [5] 3.32 µM | AC50 [6] 3.32 µM | AC50 [7] 8.33 µM | AC50 [8] 5.9 µM | IC50 [9] 3.72 µM

Cc1ccc(C(=O)Nc2ccc(CN3CCN(C)CC3)c(C(F)(F)F)c2)cc1C#Cc1cnc2cccnn12
1.5: SSMD [11]
597: cell count [10, 18]
814: cell count [10, 17]
7680: cell count [11]
-2.78: z-score [12, 20]
active: AC50 [1] 0.59 µM | AC50 [2] 0.418 µM | AC50 [3] 6.62 µM | AC50 [4] 1.18 µM | AC50 [5] 0.661 µM | AC50 [6] 0.833 µM | AC50 [7] 8.33 µM | AC50 [8] 2.35 µM | IC50 [9] 2.95 µM | viability [13, 21] 94.7% | viability [13, 25] 98% | viability [13, 31] 97% | viability [13, 33] 95.2% | viability [13, 36] 89.9% | viability [13, 37] 94.7% | viability [13, 39] 88.1% | viability [13, 41] 93.2% | viability [13, 43] 44.4% | viability [13, 44] 77.9% | viability [13, 45] 58.9% | viability [13, 47] 24.3% | viability [13, 48] 28.1% | viability [13, 49] 2.01% | viability [13, 50] 3.5% | viability [13, 51] 8.21% | viability [13, 52] 6.01%
inactive: fold change [10, 15] 1.36 | plate-normalised HSF1 focus index [11] 1.09 | z-score [12, 19] 1.37 | viability [13, 22] 114% | viability [13, 23] 108% | viability [13, 24] 114% | viability [13, 26] 122% | viability [13, 27] 103% | viability [13, 28] 111% | viability [13, 29] 104% | viability [13, 30] 130% | viability [13, 32] 107% | viability [13, 34] 127% | viability [13, 35] 102% | viability [13, 38] 117% | viability [13, 40] 111% | viability [13, 42] 118% | viability [13, 46] 116%
1.05: fold change [10, 16]

OCCCNc1cc(-c2ccnc(Nc3cccc(Cl)c3)n2)ccn1
inactive: outcome [7]
active: AC50 [1] 0.132 µM | AC50 [2] 0.148 µM | AC50 [3] 0.148 µM | AC50 [4] 0.0526 µM | AC50 [5] 0.0833 µM | AC50 [6] 0.132 µM | AC50 [8] 0.118 µM | IC50 [9] 0.148 µM

CS(=O)(=O)c1cccc(CNc2nc(Nc3ccc4c(c3)CCC(=O)N4)ncc2C(F)(F)F)c1
1320 and 1930: cell count [10, 17]
1440 and 2320: cell count [10, 18]
active: AC50 [1] 6.61 µM | AC50 [2] 18.7 µM | AC50 [3] 16.6 µM | AC50 [4] 18.7 µM | AC50 [5] 8.33 µM | AC50 [6] 4.68 µM | AC50 [7] 16.6 µM | AC50 [8] 2.35 µM | IC50 [9] 8.33 µM | viability [13, 21] 98.4% | viability [13, 23] 88.7% | viability [13, 27] 84.8% | viability [13, 31] 93.9% | viability [13, 35] 91.7% | viability [13, 39] 88% | viability [13, 43] 93.7% | viability [13, 47] 75.9% | viability [13, 49] 56.8% | viability [13, 50] 59.8% | viability [13, 51] 44.7% | viability [13, 52] 74.7%
7540: cell count [11]
-0.256: z-score [12, 20]
0.606 and 1.43: fold change [10, 16]
-1.44: SSMD [11]
inactive: fold change [10, 15] 0.913 and 0.835 | plate-normalised HSF1 focus index [11] 0.911 | z-score [12, 19] -0.299 | viability [13, 22] 109% | viability [13, 24] 101% | viability [13, 25] 108% | viability [13, 26] 114% | viability [13, 28] 106% | viability [13, 29] 113% | viability [13, 30] 112% | viability [13, 32] 109% | viability [13, 33] 104% | viability [13, 34] 109% | viability [13, 36] 108% | viability [13, 37] 102% | viability [13, 38] 109% | viability [13, 40] 112% | viability [13, 41] 108% | viability [13, 42] 116% | viability [13, 44] 115% | viability [13, 45] 113% | viability [13, 46] 116% | viability [13, 48] 107% | z-score [14] -0.545

Cc1cnc(Nc2ccc(F)cc2Cl)nc1-c1c[nH]c(C(=O)N[C@H](CO)c2cccc(Cl)c2)c1
active: AC50 [1] 1.32 µM | AC50 [2] 18.7 µM | AC50 [3] 0.833 µM | AC50 [4] 0.469 µM | AC50 [5] 1.32 µM | AC50 [6] 2.09 µM | AC50 [7] 18.7 µM | AC50 [8] 0.833 µM | IC50 [9] 9.34 µM
